According to PMC5540273 (PLoS ONE, 2017):

How the values were obtained:
Details in all cases: concentration: 1 μM, replicates: in singlicate; n = 1
ABL2 = tested on: ABL2
ACVR1B = tested on: ACVR1B
ACVR1 = tested on: ACVR1
ACVR2A = tested on: ACVR2A
ACVR2B = tested on: ACVR2B
ACVRL1 = tested on: ACVRL1
ADCK3 = tested on: T1, ADCK3
T1 construct: gene CABC1

ADCK4 = tested on: ADCK4
AKT1 = tested on: AKT1
AKT2 = tested on: AKT2
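Further: KINOMEscan kinase panel screen.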

Row | SMILES | %Inh (ABL2) [%] | %Inh (ACVR1B) [%] | %Inh (ACVR1) [%] | %Inh (ACVR2A) [%] | %Inh (ACVR2B) [%] | %Inh (ACVRL1) [%] | %Inh (ADCK3) [%] | %Inh (ADCK4) [%] | %Inh (AKT1) [%] | %Inh (AKT2) [%]
1 | Clc1ccc(-c2cc(-c3c[nH]nc3-c3ccccn3)ccn2)cc1 [GW681251] | 15 | 44 | 12 | 33 | 52 | 0 | 13 | 4 | 27 | 0
2 | Nc1nc(-c2ccc3c(N)n[nH]c3c2)cc(N2CCCCC2)n1 [GSK2228768] | 12 | 0 | 0 | 0 | 0 | 0 | 0 | 6 | 0 | 0
3 | Nc1nc(-c2ccccn2)c(-c2ccnc3ccccc23)s1 [GW548057] | 14 | 59 | 18 | 0 | 56 | 0 | 9 | 44 | 0 | 0
4 | COc1cc2c(Nc3cccc(NC(=O)c4ccccc4)c3)ncnc2cc1OCCCN1CCOCC1 [GSK223810] | 21 | 7 | 5 | 0 | 0 | 0 | 30 | 12 | 0 | 19
5 | O=C(Nc1n[nH]c2nc(-c3ccco3)c(Br)cc12)c1ccc(CN2CCCC2)cc1.O=C(O)[C@H](O)[C@@H](O)C(=O)O [SB-742352] | 0 | 0 | 24 | 0 | 0 | 0 | 0 | 0 | 0 | 0
6 | Fc1cccc(COc2ccc(Nc3ncnc4cc[nH]c34)cc2Cl)c1 | 10 | 12 | 19 | 0 | 3 | 16 | 1 | 17 | 0 | 0
7 | Nc1nc(-c2cccnc2)c(-c2ccnc3ccccc23)s1 [GW684083] | 12 | 10 | 32 | 0 | 0 | 12 | 24 | 45 | 0 | 1
8 | Fc1ccc(-c2ncn(CCCNCc3ccccc3)c2-c2ccncc2)cc1 | 12 | 10 | 2 | 0 | 0 | 17 | 0 | 0 | 19 | 12
9 | O=C(CCO)NCCn1ccc2ncnc(Nc3ccc(Oc4cccc(C(F)(F)F)c4)c(Cl)c3)c21 | 0 | 0 | 0 | 0 | 0 | 0 | 3 | 0 | 0 | 0
10 | CC(C)(C)c1ccc(-n2cnc3c(N)ncnc32)cc1 [SKF-97263] | 7 | 0 | 10 | 7 | 0 | 0 | 23 | 0 | 0 | 12
11 | Fc1ccc(Nc2nccc(-c3c(-c4ccc(Cl)cc4)nn4ncccc34)n2)cc1F [GW829058] | 19 | 20 | 0 | 0 | 0 | 0 | 0 | 0 | 18 | 9
12 | Cl.Cl.c1ccc(-c2cc3ccncc3cc2OC2CCNCC2)cc1 [GSK1122999] | 8 | 0 | 22 | 0 | 0 | 0 | 22 | 42 | 0 | 0
13 | Cn1ccc2ncnc(Nc3ccc(Oc4cccc(Cl)c4)c(Cl)c3)c21 | 16 | 28 | 0 | 0 | 17 | 0 | 1 | 0 | 22 | 7
14 | Nc1nc(-c2ccc3c(N)n[nH]c3c2)cc(N2CCC[C@@H](C(=O)Nc3ccccc3)C2)n1.O=C(O)C(F)(F)F.O=C(O)C(F)(F)F [GSK2288359] | 0 | 0 | 0 | 0 | 0 | 0 | 0 | 11 | 0 | 7
15 | Nc1nccc2scc(-c3ccc4c(c3)CCN4C(=O)Cc3cc(F)ccc3F)c12 [GSK2587663] | 18 | 0 | 0 | 0 | 0 | 0 | 24 | 35 | 0 | 17
16 | C[C@H]1CC[C@@H](C(=O)Nc2ccccc2)CN1c1cc(-c2ccc3c(N)n[nH]c3c2)nc(N)n1 [GSK2283293] | 15 | 0 | 0 | 0 | 0 | 0 | 11 | 40 | 0 | 6
17 | CN1CCC(n2cnc(-c3ccc(F)cc3)c2-c2ccnc(NC3CCNCC3)n2)CC1 [SB-229482] | 0 | 0 | 0 | 0 | 0 | 7 | 9 | 5 | 0 | 0
